Measured values: PubChem BioAssay AID488857 (Sanford-Burnham Center for Chemical Genomics, 2010)
In all, about 1,400 compounds went through this assay and about 560 (40%) were called active.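 Rule for the calls: active = mean inhibition over duplicate tests at 10 µM above 50%; inactive = the rest.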 The set was probably picked from earlier hits. The list shows a part of the results.

Experiment: ASC/caspase-1 reporter retest in S. cerevisiae at one dose, specificity check for NALP1 project (AID 488857)
Conditions: S. cerevisiae ASC/Caspase-1, beta-galactosidase luminescence, 24 h; at 10 µM; stronger effect = higher value

Row | SMILES | inhibition
1 | CC(C)(C)c1ccc(COn2c(=O)c(-c3ccco3)[n+]([O-])c3ccccc32)cc1 | 39.7% (inactive)
2 | O=C(N/N=C/c1cc(Cl)ccc1O)c1ccc(Br)cc1 | 54.1% (active)
3 | CCOC(=O)COc1ccccc1/C=C\[N+](=O)[O-] | 101% (active)
4 | CCOC(=O)N1CCN(CC(O)COc2ccccc2C(C)(C)C)CC1 (centres undefined) | 44.2% (inactive)
5 | O=[N+]([O-])/C(C(=C(Cl)Cl)N1CCN(Cc2ccccc2)CC1)=C1\NCCN1Cc1ccc(Cl)nc1 | 41.5% (inactive)
6 | CCCNC(=O)c1nnsc1S(=O)c1ccc(Cl)cc1 (centres undefined) | 96.7% (active)
7 | C/C(=N/Nc1ccc([N+](=O)[O-])cc1)c1ccc(C)cc1C | 50.2% (active)
8 | O=C(COc1ccccc1Cl)NCCC1=CCCCC1 | 48.4% (inactive)
9 | CCOc1ccc(C(=O)C(CCC(CN(C)C)C(=O)c2ccc(OCC)cc2)CN(C)C)cc1 (centres undefined) | 63.5% (active)
10 | Cc1ccc(S(=O)(=O)N(C(=O)c2ccncc2)c2ccc(OC(=O)c3ccncc3)c3ccccc23)cc1 | 26.1% (inactive)
11 | COc1ccc(-c2noc(CCC(=O)N3CCC(C)CC3)n2)cc1 | 47.6% (inactive)
12 | CCCCOc1ccc(CSC2=NCCN2)cc1[N+](=O)[O-] | 40.1% (inactive)
13 | O=C(CCN1C(=O)c2ccccc2C1=O)N1CCN(C2c3ccccc3-c3ccccc32)CC1 | 18.1% (inactive)
14 | COc1ccc(CC2(C)OC(c3ccc(C)cc3)=NN2C(C)=O)cc1 (centres undefined) | 59% (active)
15 | CCOC(=O)N/N=C/c1ccc(N(CC)CC)cc1O | 72.5% (active)
16 | O=C(c1ccc2c(Cl)c3c(nc2c1)CCCC3)N1CCN(c2ccc(F)cc2)CC1 | 61.5% (active)
17 | Cc1cccc(Cn2c(C(C)(C)C)cc3cccnc32)c1 | 47.4% (inactive)
18 | COc1ccc(NCc2ccc([N+](=O)[O-])s2)cc1 | 30.4% (inactive)
19 | Cc1c(Cl)sn(-c2ccc(Cl)cc2)c1=O | 84.5% (active)
20 | CCOc1ccc(N2C(=O)CC(N)C2=O)cc1 (centres undefined) | 70% (active)
21 | CNC(=O)c1nnsc1S(=O)(=O)c1ccc(Cl)cc1 | 73% (active)
22 | c1ccc(Nc2ccccn2)cc1 | 34.5% (inactive)
23 | COc1ccc(C(C)C)cc1S(=O)(=O)n1cnc(C)c1 | 42.7% (inactive)
24 | O=C(CCl)Nc1nc(-c2ccco2)c(-c2ccco2)s1 | 26.5% (inactive)
25 | COc1cccc(NC(=O)Cn2cnc3sc(C)c(S(=O)(=O)N4CCCCC4)c3c2=O)c1 | 30.9% (inactive)

Row | SMILES | inhibition
26 | N#C/C(=C/c1cccs1)c1nc2ccccc2[nH]1 | 98.2% (active)
27 | CCOC(=O)c1ccccc1NC(=O)COc1cc(=O)n(CC)c2ccccc12 | 33.4% (inactive)
28 | C=CCc1ccc(OCCCOc2ccc(C)cc2OC)c(OC)c1 | 31.8% (inactive)
29 | CC(C)NC(=O)CSc1nc(-c2ccccc2)cs1 | 52% (active)
30 | Clc1ccc2c(N/N=C/c3ccccc3Br)ccnc2c1 | 31.4% (inactive)
31 | CSCc1ccc(C(=O)Nc2cc(C)cc(C)c2)cc1 | 82.3% (active)
32 | N=c1n(CC(=O)c2ccc([N+](=O)[O-])cc2)c2ccccc2n1Cc1ccccc1Cl | 28.8% (inactive)
33 | c1ccc(-c2nc3cc4ccccc4cc3[nH]2)nc1 | 84.5% (active)
34 | Cc1ccc(C(=O)NCCCNc2ccc(C(F)(F)F)cc2[N+](=O)[O-])cc1 | 46.6% (inactive)
35 | Cc1noc2ncc(C(=O)c3cc(F)ccc3O)cc12 | 27.6% (inactive)
36 | CCCCCCCCCCCCCCCC[n+]1ccc(C(N)=O)cc1 | 80.4% (active)
37 | Cc1ccc(NC(=O)CSC2=Nc3ccccc3C3CC=NN23)c(C)c1 (centres undefined) | 56.6% (active)
38 | O=c1c(Br)c(N2CCCC2)cnn1-c1ccccc1 | 64.9% (active)
39 | O=[N+]([O-])c1ccc2nc(-c3ccccn3)[nH]c2c1 | 70% (active)
40 | CCn1ncc([N+](=O)[O-])c1C(=O)Nc1ccc(C(=O)N2CCCCC2)cc1 | 43.9% (inactive)
41 | CNC(=O)c1nnsc1S(=O)c1ccc(Cl)cc1 (centres undefined) | 78.5% (active)
42 | O=C(NCCCn1ccnc1)c1ccc(Br)o1 | 24.1% (inactive)
43 | Clc1ccc(CO/N=C2\CCCc3nonc32)c(Cl)c1 | 52.5% (active)
44 | O=C1c2ccccc2-c2cccc(NS(=O)(=O)c3ccc(C(F)(F)F)cc3)c21 | 36.2% (inactive)
45 | CCOC(=O)/C(=N\Nc1ccc(Cl)cc1)c1csc(Nc2ccccc2)n1 | 31.7% (inactive)
46 | COc1ccc(Cl)cc1C(=O)O/N=C(\N)c1ccc(Cl)cc1 | 43.9% (inactive)
47 | Cc1ccc(-c2nc3cnccn3c2Nc2c(C)cccc2C)o1 | 54.5% (active)
48 | Cn1nc(-c2ccc(Cl)cc2)nc2c(=O)n(C)c(=O)nc1-2 | 97.8% (active)
49 | CC(=O)OCC(=O)[C@H]1CC[C@H]2[C@@H]3CC=C4C[C@@H](O)CC[C@]4(C)[C@H]3CC[C@]12C | 32.5% (inactive)
50 | Cc1occc1C(=O)Nc1c(F)c(F)c(F)c(F)c1F | 38.6% (inactive)

Row | SMILES | inhibition
51 | CN(C)S(=O)(=O)c1cccc2c1C(=O)c1ccccc1C2=O | 44.5% (inactive)
52 | Cc1ccc(C)c(NC(=O)c2ccc(OC(=O)c3ccco3)cc2)c1 | 35.5% (inactive)
53 | O=C(c1ccccc1)c1ccc(OCC(O)CNC2CCCc3ccccc32)cc1 (centres undefined) | 38.8% (inactive)
54 | O=C1N/C(=N\N=C\c2cccnc2)SC1Cc1ccc(SC(F)F)cc1 (centres undefined) | 29.8% (inactive)
55 | CCN1/C(=C/c2ccc3ccc(C)cc3[n+]2CC)Sc2ccccc21 | 84.9% (active)
56 | Cc1c(Cl)c([N+](=O)[O-])nn1Cc1ccc(C(=O)N/N=C\c2ccccn2)o1 | 31.1% (inactive)
57 | CCOc1cc(-c2c(C)c(C)nc(N)c2C#N)ccc1O | 49.5% (inactive)
58 | O=C(CC1Sc2ncnn2C1=O)Nc1ccc(Br)cc1 (centres undefined) | 33.6% (inactive)
59 | C=CCNc1oc(COc2ccc(C)cc2)nc1C#N | 56.6% (active)
60 | COc1cccc(CNC(=O)CSc2ccc(-c3ccncc3)nn2)c1 | 27.2% (inactive)
61 | O=C(c1cccc(F)c1)N1CCN(c2cc(N3CCCCC3)c(F)cc2[N+](=O)[O-])CC1 | 49.4% (inactive)
62 | c1cnc2c(c1)ccc1cccnc12 | 84.1% (active)
63 | C(#Cc1ccc(C#CCN2CCCC2)cc1)CN1CCCC1 | 42.5% (inactive)
64 | O=C(Nc1ccc2c(c1)Cc1ccccc1-2)c1ccncc1 | 74.5% (active)
65 | COc1ccc(NC(=S)SC)cc1OC | 60.2% (active)
66 | COC(=O)c1ccc(NC(=O)c2ccccc2N(C)S(=O)(=O)c2ccccc2)cc1 | 55.2% (active)
67 | COc1ccc(N2C(=O)C3[C@@H](C2=O)C2(Cl)C(Cl)=C(Cl)C3(Cl)C2(OC)OC)cc1 (some centres undefined) | 50.2% (active)
68 | Cc1ccc(NC(=O)N2CCc3ccccc3C2)cc1 | 69.2% (active)
69 | CC(C)Oc1ccc(OCCNC2CCCC2)cc1 | 45.6% (inactive)
70 | c1ccc(CCNc2nc(-c3cccnc3)cs2)cc1 | 45% (inactive)
71 | O=C1NC(c2ccccc2)Nc2c1sc(=S)n2-c1ccccc1 (centres undefined) | 32.5% (inactive)
72 | CCOC(=O)c1c(C)c(C(=O)NCCCOC(C)C)c(C)n1C | 26.7% (inactive)
73 | OCCn1c(-c2ccc(F)cc2)csc1=Nc1ccccc1 | 46.5% (inactive)
74 | CC(C)OCCCNC(=O)c1cc2c(=O)n(C)c3ccccc3c2n1C | 30.8% (inactive)
75 | Clc1ccc(Nc2ccc(NCc3ccccc3)nn2)cc1 | 85.7% (active)

Row | SMILES | inhibition
76 | COc1cc(C2SCC(=O)N2CCCN(C)C)cc(OC)c1OC (centres undefined) | 23.1% (inactive)
77 | CN1CCN(C2=C(Cl)C(=O)N(CCc3ccccc3)C2=O)CC1 | 47.1% (inactive)
78 | O=C(Nc1cccc(F)c1)c1ccc(CSc2ccccc2)o1 | 37.5% (inactive)
79 | COc1cccc(C(=O)N2CCCC(c3nc(-c4cccs4)no3)C2)c1 (centres undefined) | 22.3% (inactive)
80 | CCc1cccc(CC)c1NC(=S)NCCc1c(C)[nH]c2ccccc12 | 50.6% (active)
81 | Cc1ccccc1Nc1cc(C)c2c(O)cccc2n1 | 77.8% (active)
82 | COc1ccc(C2NCCc3c2[nH]c2ccccc32)cc1CSc1nc2ccccc2s1 (centres undefined) | 50% (active)
83 | O=C1/C(=C/c2ccccc2)CCCc2ccccc21 | 72.1% (active)
84 | Cc1ccc(NC(=O)N(C2CCCCC2)C(C)c2cccnc2)cc1C (centres undefined) | 48.4% (inactive)
85 | O=C(Nc1ccc(F)cc1)c1cccnc1N1CCCCC1 | 43.2% (inactive)
86 | C=CCOc1ccc2ccccc2c1/C=N/O | 64.3% (active)
87 | CC1=C(C)/C(=N\OS(=O)(=O)c2ccc(C)cc2)C=CC1=O | 92.7% (active)
88 | c1ccc2sc(Sc3ncnc4sccc34)nc2c1 | 44.6% (inactive)
89 | COC(=O)COc1ccc(S(=O)(=O)NCCC2=CCCCC2)cc1Cl | 40.1% (inactive)
90 | O=C1/C(=C\c2cccnc2)CN(Cc2ccccc2)C/C1=C\c1cccnc1 | 30.4% (inactive)
91 | COc1cc(OC)c(-c2nnc(-c3ccc(OC)c(OC)c3OC)o2)cc1OC | 31% (inactive)
92 | CCOC(=O)C(=O)C1=C(N2CCOCC2)/C(=C\c2ccc(F)cc2)CC1 | 36.2% (inactive)
93 | Cc1c(N)c(C(C)(C)C)cc(C(C)(C)C)c1[N+](=O)[O-] | 35.1% (inactive)
94 | CC(C)C(=O)N(Cc1ccccc1)c1ccccn1 | 21.7% (inactive)
95 | CCN(C(=O)[C@@H]1CCCN1C(=O)c1cccs1)c1nc2cc(Cl)ccc2s1 | 62.6% (active)
96 | COc1ccc(C(CCNCc2ccccc2F)c2ccc(F)cc2)cc1 (centres undefined) | 45.1% (inactive)
97 | CCOC(=O)c1cc([N+](=O)[O-])c([N+](=O)[O-])cc1NC(C)=O | 22.4% (inactive)
98 | O=C(OC1CCOC1=O)c1cc(-c2ccc(Br)cc2)nc2ccccc12 (centres undefined) | 46.6% (inactive)
99 | COc1cc(/C=C(\NC(C)=O)C(=O)Nc2cccc(O)c2)ccc1OC(C)=O | 42% (inactive)
